Compound activity as filed in PubChem BioAssay.
The list is not random: actives were taken first. Their share in the collection is about 6.5%.
Vaccinia mCherry = qHTS for Stage-Specific Inhibitors of Vaccinia Orthopoxvirus: mCherry Reporter Primary qHTS; Potency, µM (series often up to 36.5 µM), without a hit: top-dose activity change, negative = inhibition, most hits filed as inhibitors; Vaccinia virus mCherry reporter infection, fluorescence; 0.63% of 310,000 active; calls by dose curve; tested in A549 cells; note: potency is the fitted concentration of half-maximal effect; nearly all actives have a fitted effect of over 35% in size
VACV Venus inh = qHTS for Stage-Specific Inhibitors of Vaccinia Orthopoxvirus: Venus Reporter Primary qHTS. AID 720580, 2013. 0.46% of 330,000 active. Potency, µM (doses to about 36.5 µM), inactives show at the highest dose activity change, negative = inhibition, usual class: inhibitors. Vaccinia virus Venus reporter expression, fluorescence; calls by dose curve; tested in A549 cells; note: potency is the fitted concentration of half-maximal effect; nearly all actives have a fitted effect of over 30% in size
LASV entry inh = qHTS for Inhibitors of binding or entry into cells for Lassa Virus; 1.2% of 300,000 active; AID 540256, 2011; Lassa virus pseudotype entry inhibition, cell reporter; Potency, µM (doses to about 37.9 µM), for the others: at the highest dose activity change, negative = inhibition, most hits filed as inhibitors; calls by dose curve; tested in HEK293 cells; note: potency is the fitted concentration of half-maximal effect; nearly all actives have a fitted effect of over 50% in size
MARV entry inh = qHTS for inhibitors of binding or entry into cells for Marburg Virus. Marburg virus pseudotyped entry inhibition, cell reporter. Potency, µM (highest dose often 37.8 µM), for inactives: at the highest dose activity change, negative = inhibition, most hits filed as inhibitors. 1.8% of 300,000 active; calls by dose curve; tested in HEK293 cells; note: potency is the fitted concentration of half-maximal effect
HCMV inh = qHTS Assay for inhibitors of the human cytomegalovirus (HCMV); HFF cells, HCMV-luciferase reporter, 72 h; active compounds read low; activity change, negative = inhibition, % at 57.5 µM; 4.5% of 410,000 active; AID 1259415, 2018; in the data active = activity change below about -60%; inconclusive = no clear call, values can overlap the other calls; inactive = above about -39%
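Steps: HFFs plated, 16 h 37C; compounds added; HCMV-luciferase added to MOI 1 PFU/cell; 72 h 37C; OneGlo reagent, 5 min room temperature; luminescence read, normalized to controls.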
FMDV antiviral = High Throughput Screening for Foot and Mouth Disease Virus Antivirals | 1.2% of 410,000 active | Potency, µM (series often up to 57.9 µM), inactives show top-dose activity change, negative = inhibition, usual class: inhibitors | AID 1159524, 2015 | FMDV antiviral cell-based qHTS; calls by dose curve; tested in HEK293T cells; note: read-out not given here; potency is the fitted concentration of half-maximal effect; nearly all actives have a fitted effect of over 45% in size
An asterisk follows results filed as active; ? = inconclusive; / = no result given; + = active, no number; [ ] = another dose, or the depositor's remark. % is set by controls: 0 for no effect and ±100 for the full control effect.

SMILES	Vaccinia mCherry	VACV Venus inh	LASV entry inh	MARV entry inh	HCMV inh	FMDV antiviral
O=C(CSc1nc(-c2cccc(F)c2)[nH]c1-c1ccccc1)Nc1ccc2c(c1)OCCO2	?	?	10µM*	?	-106.2*	?
CN(C)C(=O)c1ccc(NC(=O)COc2cccc3c2OC(C)(C)C3)cc1	-3.4%	-11.2%	5.3%	-0.7%	-100.9*	-13.0%
CCN(C(=O)c1cn(-c2cccc(OC)c2)c(=O)c2ccccc12)c1ccccc1C	-5.5%	-10.9%	-7.7%[46.1 µM]	/	-69.9*	-5.4%
CC1CCCCC12NC(=O)N(CC(=O)OCc1ccc(Br)cc1)C2=O (stereo not given)	/	/	/	/	+	?
CC1CN(S(=O)(=O)c2ccc(C(=O)Nc3nc(-c4cc5ccccc5o4)cs3)cc2)CC(C)O1 (stereo not given)	?	-10.2%	?	?	-25.7	?
Cc1nc(SCC(=O)N(C)Cc2ccco2)c2c(C)c(C)sc2n1	/	/	?	7.3µM*	?	?
CS/C(N)=C(C#N)/C(C#N)=C(\N)SC	/	/	/	/	/	-13.4%
C[C@H](CC[C@@H]1OC1(C)C)C1CC[C@H]2[C@@H]3CC=C4C[C@@H](O)CC[C@]4(C)[C@H]3CC[C@]12C (stereo not given in full)	-4.6%	-16.8%	/	/	/	12.9%
O=c1c2ccccc2nc(/C=C/c2cccc([N+](=O)[O-])c2)n1CCO	-10.5%	-18.4%	?	?	?	-25.0%
Cc1ccc(C2CC(c3ccc(F)cc3)Nc3nc(N)nn32)cc1 (stereo not given)	-10.8%	-14.7%	4.6%	10.1%	-20.9	-13.9%
Oc1ccc(Cl)cc1C1C=C(c2ccc3c(c2)OCO3)NC(c2ccc(C(F)(F)F)cc2)N1 (stereo not given)	15.8%	-11.5%	/	/	/	/
Cc1oc(-c2ccc3c(c2)OCCO3)cc1C(=O)NC(Cc1ccccc1)C(=O)O (stereo not given)	3.4%	11.6%	4.0%	-12.3%[46.1 µM]	-16.5	40.1%
CCc1c(C2(O)CCCCC2)[nH]c2ccc(C(F)(F)F)cc12	-28.0%	?	/	/	-25.8	39.8µM*
O=C(c1nn2c(C(F)(F)F)cc(-c3ccccc3)nc2c1Cl)N1CCN2CCCC2C1 (stereo not given)	?	-27.5%	-17.3%[46.1 µM]	?	-61.3*	-2.4%
COc1ccc([C@H]2C[C@H](O)[C@@H](n3cc(COC(=O)c4ccccc4)nn3)CN2C(=O)C2CCCCC2)cc1	12.3%	-14.8%	/	?	-82.8*	-16.1%
COc1ccccc1N(CC(=O)NCCSCc1ccco1)S(=O)(=O)c1ccccc1	-22.7%	-9.0%	-2.9%	?	-28.2	-23.7%
CCN(CC)c1ccc(CN(C)CCc2ccc(OC)c(OC)c2)cc1	-1.6%	-16.0%	?	?	-1.9	-14.4%
O=C(NCc1cccc(Cl)c1)c1cc(COc2ccc3ncccc3c2)on1	?	-22.2%	?	?	?	15.8µM*
O=C(CN1C(=O)/C(=C/c2ccccc2Cl)SC1=S)NC1C=CS(=O)(=O)C1 (stereo not given)	-9.0%	-3.9%	-16.1%[46.1 µM]	?	-64.4*	-11.9%
CN(c1ccc(C(=O)N2CCN(Cc3ccccc3)CC2)cc1)S(=O)(=O)c1ccc(Cl)cc1	-4.6%	-20.9%	-10.9%[46.1 µM]	?	-62.7*	-23.0%
Clc1ccccc1-c1ccc2ncnc(NCCN3CCOCC3)c2c1	/	/	/	/	/	0.0%
CC1(C)C(=O)C=CC(=O)C(C)(C)C(=O)C=CC(=O)C(C)(C)C2=CC=C(O2)C(C)(C)C(=O)C=CC1=O	-10.0%	-1.7%	-19.4%	?	-22.3	7.94µM*
Cn1c(=O)n(C)c2cc([N+](=O)[O-])c(N3CCN(C(=O)c4cccc(Cl)c4)CC3)cc21	-7.0%	-13.8%	?	?	?	35.5µM*
CCOC(=O)C1=CCN(S(=O)(=O)c2cccc(Cl)c2)C1c1ccc(Cl)c(Cl)c1 (stereo not given)	/	/	/	/	-14.9	/
CCOc1cccc(/C=C/c2ccc3cccc(O)c3n2)c1O	-22.0%	-19.5%	?	?	-100.1*	-1.0%
CCC(=O)N1CCc2cc(Br)cc(S(=O)(=O)N3CCC(C(=O)Nc4ccccc4F)CC3)c21	-25.6%	-26.1%	-29.6%[46.1 µM]	3.6%[46.1 µM]	-5.6	8.3%
COc1ccc(CNC(=O)C2CCCN(Cc3nc(-c4cccc(C)c4)oc3C)C2)cc1 (stereo not given)	/	/	?	?	0.4	25.1µM*
CC(=O)C1CCC2C3CCC4CC(O)CCC4(C)C3CCC12C (stereo not given)	-3.3%	-18.5%	/	/	-4.0	?
